ssDAF12 agonist: activators of S. stercoralis DAF-12 nuclear receptor; HEK293 ssDAF-12/GRIP1 lit1-tk-luc reporter, luminescence; % of 3 µM dafachronic acid response; activation, % at 6.8 µM; 1% of 370,000 active; AID 652126;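 active means activation above the mean over all tested compounds plus 3 SD, cut at about 0.9% in these data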;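 further: 0% = DMSO-only wells and 100% = 3 µM delta7-dafachronic acid wells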
hgDAF-12 ag: activates the H. glycines DAF-12 receptor ligand-binding domain; activation, % at 6.8 µM; 1.8% of 370,000 active; HEK293 GAL4-hgDAF12 UAS-luciferase reporter, agonist luminescence; normalized to butyrate control;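 active means activation above a cutoff set at the mean of all screened compounds plus 3 SD, cut at about 10% in these data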;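 further: 0% = DMSO wells and 100% = sodium butyrate wells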
hcDAF12 agonist: H. contortus DAF-12 activation, primary screen | HEK293 hcDAF-12 lit1-tk-luc reporter, luminescence; 0% DMSO, 100% Δ7-dafachronic acid | 1.4% of 370,000 active | AID 652067 | activation, % at 6.8 µM;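 active means activation above the mean of all tested compounds plus 3 SD, cut at about 5.5% in these data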;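 further: 100% = response to 3 µM Δ7-dafachronic acid high control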
APP 5'UTR act: activates APP 5'UTR luciferase reporter | 1% of 190,000 active | activation, % at 2 µM | AID 1276 | SH-SY5Y APP 5'UTR luciferase reporter, luminescence; zero percent = DMSO vehicle wells;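 active means activation above a set limit, based on mean plus 3 SD of controls, cut at about 140% in these data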
NF-kB neuron act: NF-kB expression increase, human neuronal cells; fold change at 12.5 µM; 1.6% of 190,000 active; AID 1239; NF-kB reporter expression; stronger effect = higher value; in the data active means fold change above about 3.3
LXR ag: counter-screen for hcDAF-12 agonists: agonists of human LXR-beta | HEK293 Gal4-LXR tk-luc reporter, luminescence, 24 h; normalized: DMSO 0%, positive control 100% | shares compounds with hcDAF12 agonist | activation, % at 6.8 µM | 3,400 tested, under 10 active;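 active means mean percent activation of the reporter above a cutoff set as the average over tested compounds plus their standard deviation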
Target sequence (P55055 whole entry, looked up, the tested form may be a part): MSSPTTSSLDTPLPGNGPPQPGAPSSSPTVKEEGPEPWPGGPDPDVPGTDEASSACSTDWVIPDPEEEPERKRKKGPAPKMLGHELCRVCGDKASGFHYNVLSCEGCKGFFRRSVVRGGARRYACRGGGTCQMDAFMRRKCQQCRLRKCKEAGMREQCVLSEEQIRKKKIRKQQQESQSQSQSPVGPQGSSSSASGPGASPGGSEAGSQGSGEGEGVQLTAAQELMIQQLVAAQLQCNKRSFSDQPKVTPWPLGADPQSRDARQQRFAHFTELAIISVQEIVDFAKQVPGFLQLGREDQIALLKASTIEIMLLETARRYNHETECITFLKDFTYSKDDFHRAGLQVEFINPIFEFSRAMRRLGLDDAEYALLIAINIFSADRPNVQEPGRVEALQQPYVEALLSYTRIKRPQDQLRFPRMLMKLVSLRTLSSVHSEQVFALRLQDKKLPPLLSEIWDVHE
hcDAF12 ag: confirmation of H. contortus DAF-12 agonists; shares compounds with hcDAF12 agonist; activation, % at 6.8 µM; 61% of 3,400 active; HEK293 hcDAF-12 lit1-tk-luc reporter, luminescence; % of Δ7-dafachronic acid response;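 active means mean activation across triplicate tests above the threshold derived from the earlier primary screen, cut at about 5.5% in these data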;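 further: 0% = DMSO only wells and 100% = 3 µM Δ7-dafachronic acid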
hgDAF12 conf: hgDAF-12 agonism, confirmation assay. shares compounds with hgDAF-12 ag. HEK293 GAL4-hgDAF12 luciferase reporter, agonist mode; percent of butyrate response. activation, % at 6.8 µM. 80% of 3,300 active. AID 743050;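 active means mean activation over triplicate wells above the hit cutoff derived from the earlier primary screen, cut at about 11% in these data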;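 further: 0% = DMSO low control and 100% = 2 mM sodium butyrate high control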
LXR ag 2: activates human LXR-beta, counter-screen for DAF-12 agonists. shares compounds with hgDAF-12 ag. HEK293 Gal4-LXR luciferase reporter, 24 h. activation, % at 6.8 µM. 3,300 tested, under 10 active. AID 743051;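 active means mean activation of the triplicate above a set limit carried over from the primary screen, none filed active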
Active calls of the source: *. Sampled rows, rich in hits. Any-hit rate of the full collection: about 3.4%.

For Cc1[nH]n(-c2ccccc2)c(=O)c1C(c1cccc([N+](=O)[O-])c1O)c1c(C)[nH]n(-c2ccccc2)c1=O the results were ssDAF12 agonist 0, hgDAF-12 ag -2, hcDAF12 agonist 1, APP 5'UTR act -8 and NF-kB neuron act 1.2.
`CN1C2=N[C@H](c3ccccc3Br)CC(=O)N2/C(=C\c2ccccc2)[C@@H]1c1ccccc1` gave ssDAF12 agonist -1, hgDAF-12 ag -2 and hcDAF12 agonist 2.
For CCn1cc(/C=N/O)c(C)n1 the results were ssDAF12 agonist -1, hgDAF-12 ag 4, hcDAF12 agonist 0, APP 5'UTR act -17 and NF-kB neuron act 1.2.
For Cc1cccc(N/C=C/C(=O)c2ccc(Cl)cc2)c1 the results were ssDAF12 agonist 0, hgDAF-12 ag 14*, hcDAF12 agonist 6.6*, LXR ag 2, hcDAF12 ag 6.9*, hgDAF12 conf 22* and LXR ag 2 1.
For CCCCCc1ccc(NC(=O)OCCN2C(=O)CCC23CCC(c2ccccc2)CC3)cc1 (configuration not stated) the results were ssDAF12 agonist -1, hgDAF-12 ag 3 and hcDAF12 agonist 3.
For COc1ccc(C(=O)/C=C/Nc2cccc(O)c2)cc1 the results were ssDAF12 agonist 1.2*, hgDAF-12 ag 19*, hcDAF12 agonist 8.2*, APP 5'UTR act 195*, NF-kB neuron act 14*, LXR ag 2, hcDAF12 ag 12*, hgDAF12 conf 27* and LXR ag 2 2.
For O=C(Nc1ccc2ccccc2c1)c1ccccc1[N+](=O)[O-] the results were ssDAF12 agonist 1, hgDAF-12 ag 10, hcDAF12 agonist 7.9*, LXR ag 0 and hcDAF12 ag 4.
CCC[C@H]1[C@@H](NC(=O)c2ccc(Cl)c(C(F)(F)F)c2)CC[C@@]23CCCN2C(=O)CCC[C@@H]13 was read as ssDAF12 agonist -2, hgDAF-12 ag -2 and hcDAF12 agonist -1.
`O=[N+]([O-])c1ccccc1-c1cc(-c2ccccc2O)n[nH]1` gave ssDAF12 agonist 1, hgDAF-12 ag 16*, hcDAF12 agonist 7.9*, APP 5'UTR act 98, NF-kB neuron act 2.5, LXR ag 1, hcDAF12 ag 4, hgDAF12 conf 13* and LXR ag 2 0.
For CCOC(=O)c1c(N)sc(C(=O)Nc2ccccc2F)c1C the results were ssDAF12 agonist 1, hgDAF-12 ag 19*, hcDAF12 agonist 6.7*, APP 5'UTR act 238*, NF-kB neuron act 7.4*, LXR ag 2, hcDAF12 ag 8.5*, hgDAF12 conf 19* and LXR ag 2 1.
For O=C(NCCCN1CCOCC1)c1cc(-c2ccc(O)cc2)on1 the results were ssDAF12 agonist 0, hgDAF-12 ag 8, hcDAF12 agonist 2, APP 5'UTR act 18 and NF-kB neuron act 1.9.
For CCCc1nc2c3ccccc3ccn2c1Cc1ccc(C)cc1 the results were ssDAF12 agonist 2.3*, hgDAF-12 ag 18*, hcDAF12 agonist 12*, LXR ag 1, hcDAF12 ag 13*, hgDAF12 conf 11* and LXR ag 2 1.
Screening CSc1ccc(-c2cnc(N3CCC(C(N)=O)CC3)s2)cc1 returned ssDAF12 agonist 1, hgDAF-12 ag 21*, hcDAF12 agonist 3, hgDAF12 conf 17* and LXR ag 2 1.
Screening CC1CCc2c(sc(NC(=O)C3=COCCO3)c2C(N)=O)C1 (configuration not stated) returned ssDAF12 agonist 1.4*, hgDAF-12 ag 15*, hcDAF12 agonist 8.7*, LXR ag 1, hcDAF12 ag 5, hgDAF12 conf 19* and LXR ag 2 1.
`COc1ccc(-c2noc(C3CCCN(C(=O)Nc4ccc(Cl)cc4)C3)n2)cc1` (configuration not stated) gave ssDAF12 agonist -1, hgDAF-12 ag 3 and hcDAF12 agonist 0.
Screening N#CC(=C1CCCC1)c1nc(-c2ccccc2)cs1 returned ssDAF12 agonist 1.7*, hgDAF-12 ag 17*, hcDAF12 agonist 7.5*, APP 5'UTR act 99, NF-kB neuron act 8.1*, LXR ag 1, hcDAF12 ag 6.0*, hgDAF12 conf 21* and LXR ag 2 1.
For CCC(=O)NC1=C(Nc2ccc(N)cc2)C(=O)c2ccccc2C1=O the results were ssDAF12 agonist 1, hgDAF-12 ag 13*, hcDAF12 agonist 7.9*, LXR ag 1, hcDAF12 ag 8.0*, hgDAF12 conf 11* and LXR ag 2 1.
`O=C(CSc1nnc(-c2ccccc2)n1-c1ccccc1)NN=Cc1ccc(-c2ccccc2)cc1` gave ssDAF12 agonist -1, hgDAF-12 ag 5 and hcDAF12 agonist -1.
COc1ccccc1NC(=O)c1ccc(Br)o1 was read as ssDAF12 agonist -1, hgDAF-12 ag 4, hcDAF12 agonist 2, APP 5'UTR act 7 and NF-kB neuron act 1.5.
For Cc1ccc(C)c(NC(=O)c2cc3ccccn3n2)c1 the results were ssDAF12 agonist 0, hgDAF-12 ag 21*, hcDAF12 agonist 7.8*, APP 5'UTR act 125, NF-kB neuron act 3, LXR ag 1, hcDAF12 ag 3, hgDAF12 conf 18* and LXR ag 2 1.
For Cc1ccc(Nc2nc(=O)c3cccnc3s2)c(Br)c1 the results were ssDAF12 agonist -2, hgDAF-12 ag -6 and hcDAF12 agonist -2.
For CCOC(=O)[C@]12CCCC3=C1N(CCC3)C(=O)[C@@H](CC(=O)NCC1CCCCC1)C2 the results were ssDAF12 agonist -1, hgDAF-12 ag 2 and hcDAF12 agonist -2.
Screening Cc1ccc(-c2cc(-c3cccc(F)c3)n[nH]2)c(O)c1 returned ssDAF12 agonist 2.5*, hgDAF-12 ag 14*, hcDAF12 agonist 13*, APP 5'UTR act 215*, NF-kB neuron act 9.6*, LXR ag 1, hcDAF12 ag 7.6*, hgDAF12 conf 17* and LXR ag 2 1.
`Fc1ccccc1-c1ccc(/C=N/Nc2nc3ccccc3[nH]2)o1` gave ssDAF12 agonist 3.4*, hgDAF-12 ag 21*, hcDAF12 agonist 13*, APP 5'UTR act 74, NF-kB neuron act 2.9, LXR ag 1, hcDAF12 ag 13*, hgDAF12 conf 18* and LXR ag 2 1.
